Measurements taken from a collection of fitness landscapes (doi:10.1126/science.1257360).
In all, about 140,000 sequences were measured (“enrichment ratio after two sorts for PhoP signalling”: median about 0, highest 2% from about 11 on). What follows is part of a selection rich in the highest values, with near analogues and random picks from the rest.

B1: PhoQ; a variant is named by its letters at X, in order, P23837 (parent)
chain: MKKLLRLFFPLSLRVRFLLATAAVVLVLSLAYGMVALIGYSVSFDKTTFRLLRGESNLFYTLAKWENNKLHVELPENIDKQSPTMTLIYDENGQLLWAQRDVPWLMKMIQPDWLKSNGFHEIEADVNDTSLLLSGDHSIQQQLQEVREDDDDAEMTHSVAVNVYPATSRMPKLTIVVVDTIPVELKSSYMVWSWFIYVLSANLLLVIPLLWVAAWWSLRPIEALAKEVRELEEHNRELLNPATTRELTSLVRNLNRLLKSERERYDKYRTTLTDLTHSLKTPLXXLQXXLRSLRSEKMSVSDAEPVMLEQISRISQQIGYYLHRASMRGGTLLSRELHPVAPLLDNLTSALNKVYQRKGVNISLDISPEISFVGEQNDFVEVMGNVLDNACKYCLEFVEISARQTDEHLYIVVEDDGPGIPLSKREVIFDRGQRVDTLRPGQGVGLAVAREITEQYEGKIVAGESMLGGARMEVIFGRQHSAPKDE

Variants of: B1
Experiment: enrichment ratio after two sorts for PhoP signalling (ratio (wild type AVST 3.29)); higher = more functional
Settings: with PhoP (E. coli)

Row | Variant | enrichment ratio
1 | IYDI | ≤ 0.25
2 | EDSR | ≤ 0.25
3 | KMPM | ≤ 0.25
4 | YVSD | ≤ 0.25
5 | RQYR | ≤ 0.25
6 | HAKY | ≤ 0.25
7 | DMQN | ≤ 0.25
8 | MLWE | ≤ 0.25
9 | MNHF | 4.26
10 | MNYY | ≤ 0.25
11 | MNAQ | 11.8
12 | MNNY | 15.3
13 | MNAY | 17
14 | MNHP | ≤ 0.25
15 | TNAQ | 4.37
16 | TNAY | 2.94
17 | MNYI | 9.81
18 | FVVQ | ≤ 0.25
19 | PGYA | ≤ 0.25
20 | ELDY | ≤ 0.25
21 | CSCS | ≤ 0.25
22 | SGGL | 6.41
23 | SGCL | 15.6
24 | NSCL | ≤ 0.25
25 | TSCL | 19.6

Row | Variant | enrichment ratio
26 | FSCL | 8.2
27 | GGCL | 8.88
28 | TGCL | 22.4
29 | CSCL | 16.1
30 | SGDL | ≤ 0.25
31 | KSCL | ≤ 0.25
32 | RGCL | ≤ 0.25
33 | PKNL | ≤ 0.25
34 | TSYE | ≤ 0.25
35 | RGSH | ≤ 0.25
36 | NMFD | ≤ 0.25
37 | IIHI | ≤ 0.25
38 | LILE | ≤ 0.25
39 | NHCE | ≤ 0.25
40 | NSGM | ≤ 0.25
41 | HPWS | ≤ 0.25
42 | YHCL | ≤ 0.25
43 | GNNL | 2.95
44 | GNCL | 18.1
45 | YSKR | ≤ 0.25
46 | RNAK | ≤ 0.25
47 | GNTM | 1.94
48 | ADTM | ≤ 0.25
49 | ATPM | 0.758
50 | ATTK | 10.4

Row | Variant | enrichment ratio
51 | ATTI | 13.7
52 | ATWM | ≤ 0.25
53 | ANTM | 44
54 | GHTM | ≤ 0.25
55 | KKTM | ≤ 0.25
56 | ATTM | 16.6
57 | ATTA | ≤ 0.25
58 | AITM | 23.3
59 | GVVP | ≤ 0.25
60 | QMYN | ≤ 0.25
61 | EFPL | ≤ 0.25
62 | KIKD | ≤ 0.25
63 | EALR | ≤ 0.25
64 | FKYT | ≤ 0.25
65 | VDAS | ≤ 0.25
66 | EAHV | ≤ 0.25
67 | NFSK | ≤ 0.25
68 | DNFH | ≤ 0.25
69 | KSWF | ≤ 0.25
70 | QKWF | 12.7
71 | FQWF | ≤ 0.25
72 | HKWF | ≤ 0.25
73 | QPWF | ≤ 0.25
74 | QRWF | ≤ 0.25
75 | QGWF | 18.8

Row | Variant | enrichment ratio
76 | FFWF | ≤ 0.25
77 | TKWF | 13.4
78 | VAKP | ≤ 0.25
79 | YQPA | ≤ 0.25
80 | LESI | ≤ 0.25
81 | MTAV | 7.37
82 | AMKH | ≤ 0.25
83 | VGAQ | ≤ 0.25
84 | RNKK | ≤ 0.25
85 | WHKS | ≤ 0.25
86 | HTKL | ≤ 0.25
87 | TMNT | 11.9
88 | NMNA | ≤ 0.25
89 | TMNA | 24.8
90 | TMGD | 3.55
91 | TMAT | 11.2
92 | TMTD | ≤ 0.25
93 | TMKT | ≤ 0.25
94 | TMNS | 7.25
95 | TMNI | 3.75
96 | TMND | 21.9
97 | TMPT | ≤ 0.25
98 | DMNA | ≤ 0.25
99 | AFCP | ≤ 0.25
100 | QIMN | ≤ 0.25

Row | Variant | enrichment ratio
101 | YLAK | ≤ 0.25
102 | NTVM | ≤ 0.25
103 | PIIP | ≤ 0.25
104 | IRSI | ≤ 0.25
105 | NCPV | ≤ 0.25
106 | LVVW | ≤ 0.25
107 | WDPT | ≤ 0.25
108 | YRQK | ≤ 0.25
109 | TMNF | 14.7
110 | KMNF | ≤ 0.25
111 | TMHK | ≤ 0.25
112 | TMNL | 5.04
113 | TMNN | 34
114 | NNNF | ≤ 0.25
115 | TMNG | 10.4
116 | TMHG | 13.3
117 | NMNN | ≤ 0.25
118 | DTAT | ≤ 0.25
119 | HKAG | ≤ 0.25
120 | YDNA | ≤ 0.25
121 | YEKP | ≤ 0.25
122 | KQFM | ≤ 0.25
123 | QHHY | ≤ 0.25
124 | MQFY | ≤ 0.25
125 | MQFM | 12.3

Row | Variant | enrichment ratio
126 | SQHY | ≤ 0.25
127 | QQHY | 21.2
128 | MQGD | ≤ 0.25
129 | MQFA | ≤ 0.25
130 | MQFD | 14.7
131 | MQHY | 12.6
132 | MQPI | ≤ 0.25
133 | MQHF | ≤ 0.25
134 | SYVF | 0.277
135 | YEDQ | ≤ 0.25
136 | WFMA | ≤ 0.25
137 | HCRL | ≤ 0.25
138 | RTQY | ≤ 0.25
139 | VMWE | ≤ 0.25
140 | AGDA | ≤ 0.25
141 | MQFQ | 11.9
142 | MQWM | 14.1
143 | MQSK | ≤ 0.25
144 | MQRV | ≤ 0.25
145 | MQRA | ≤ 0.25
146 | MQRM | ≤ 0.25
147 | MQFE | ≤ 0.25
148 | MQFS | 3.3
149 | MQGM | ≤ 0.25
150 | MQAE | ≤ 0.25

Row | Variant | enrichment ratio
151 | MQWI | 14.4
152 | MQAV | 18.4
153 | YMRM | ≤ 0.25
154 | TCKP | ≤ 0.25
155 | RKYE | ≤ 0.25
156 | RKAI | ≤ 0.25
157 | SLME | 2.88
158 | HFYE | ≤ 0.25
159 | GSHY | ≤ 0.25
160 | QNET | ≤ 0.25
161 | QCSY | ≤ 0.25
162 | EMSY | ≤ 0.25
163 | GCLP | 0.401
164 | LLKQ | ≤ 0.25
165 | RVRE | ≤ 0.25
166 | FSMQ | 3.93
167 | SSMQ | 11.5
168 | SRMQ | ≤ 0.25
169 | VVHP | ≤ 0.25
170 | KLMQ | ≤ 0.25
171 | KYMQ | ≤ 0.25
172 | SIMQ | 33.3
173 | SYMQ | ≤ 0.25
174 | VVMQ | 13.3
175 | SLMQ | 11.8

Row | Variant | enrichment ratio
176 | VYMQ | ≤ 0.25
177 | TLMQ | ≤ 0.25
178 | LNVR | ≤ 0.25
179 | KVQP | ≤ 0.25
180 | FGEF | ≤ 0.25
181 | ATMQ | 3.23
182 | PWPQ | ≤ 0.25
183 | PECM | ≤ 0.25
184 | VWYR | ≤ 0.25
185 | NSMQ | ≤ 0.25
186 | KSMQ | ≤ 0.25
187 | SWMQ | ≤ 0.25
188 | TSMQ | 13.9
189 | STMQ | 12
190 | SQMQ | 7.7
191 | RQGA | ≤ 0.25
192 | FECY | ≤ 0.25
193 | KYKH | ≤ 0.25
194 | YIRN | ≤ 0.25
195 | FEWK | ≤ 0.25
